In PubChem BioAssay (EPA / NIEHS) one finds outcome and AC50 data, which are given here for 36 molecules.

As a reminder, the AC50 is the concentration giving half of the maximal activity seen.

The source made the active and inactive calls. The calls were made as follows: active = hit-call score of the fitted dose curve at least 0.9, where 1 is the maximum; inactive = score below 0.9.

The first experiment can be described thus: CCTE_Shafer_MEA_acute_spike_number: CCTE's Neural Acute Assay for Total Number of Spikes, Shafer Lab (AID 2284008).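 As to AC50: curve fitted for decrease in spike count so AC50 reflects inhibitors.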 The method, boiled down:
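Total spike count from 40 min recordings before and during compound exposure (0.03-40 uM), given as per-well percent change. Cortical cultures from rat, DIV 13 or 15, 37 C; adaptive detection threshold 8x rms noise.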
`CCOP(=S)(OCC)SCSP(=S)(OCC)OCC`: the result was inactive.
Turning to `CC(C)(OO)c1ccccc1`, the molecule was classed as inactive.
Still for that read-out and setting: in the case of `CC(=O)OC(c1ccccc1)C(Cl)(Cl)Cl` (stereo unspecified) it was “inactive”.
The same measure, in the same setting: in the case of `COC(=O)Cc1ccccc1` it was “inactive”.
In the case of `CCN1CCC2(CC1)COc1cc3c(cc12)N(C(=O)c1ccc(-c2ccc(-c4nnc(C)o4)cc2C)cc1)CC3`, the AC50 was 7.7 µM (active).
`O=C(O)C(Cl)(Cl)Cl`: the molecule was classed as inactive.
Still for that read-out and setting: in the case of `ClC1(Cl)C2(Cl)C3(Cl)C4(Cl)C(Cl)(Cl)C5(Cl)C3(Cl)C1(Cl)C5(Cl)C24Cl` (stereo unspecified) it was “inactive”.

The nature of a further experiment: CCTE_Shafer_MEA_acute_firing_rate_mean: CCTE's Neural Acute Assay for Mean Firing Rate, Shafer Lab (AID 2284009).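 Also: analyzed for loss of signal so actives lower firing rate relative to DMSO.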 The gist of the method:
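Spontaneous spiking of primary rat cortical networks, DIV 13/15, 37 C. Compound 0.03-40 uM, n ≥3 wells; 40 min baseline vs 40 min treated. Endpoint fitted in loss-of-signal direction against DMSO.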
Turning to `CCOP(=S)(OCC)SCSP(=S)(OCC)OCC`, the result was inactive.
With `CC(C)(OO)c1ccccc1`, the result was inactive.
Same read-out and setting: as for `CC(=O)OC(c1ccccc1)C(Cl)(Cl)Cl` (stereo unspecified), the entry is “inactive”; as for `COC(=O)Cc1ccccc1`, “inactive”.
`CCN1CCC2(CC1)COc1cc3c(cc12)N(C(=O)c1ccc(-c2ccc(-c4nnc(C)o4)cc2C)cc1)CC3`: the AC50 was 7.7 µM (active).
As for `O=C(O)C(Cl)(Cl)Cl`, the molecule was classed as inactive.
Take `ClC1(Cl)C2(Cl)C3(Cl)C4(Cl)C(Cl)(Cl)C5(Cl)C3(Cl)C1(Cl)C5(Cl)C24Cl` (stereo unspecified): the outcome was inactive.

The nature of a further experiment: CCTE_Harrill_HTTr_Viability_MCF7: CCTE's 6-hour Cell Viability Assessment for the High-Throughput Transcriptomics (HTTr) Platform, in MCF-7 cells cultured in DMEM + 10% fetal bovine serum, Harrill Lab (AID 2284010). The method, boiled down: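 Read-out is propidium iodide gain of signal by high-content imaging, reflecting membrane integrity loss. Measurements are taken 6 h after dosing, eight concentrations per chemical, with DMSO serving as baseline for bidirectional curve fitting.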
Regarding `O=C(OC1CCCCC1)c1ccccc1C(=O)OC1CCCCC1`, the outcome was inactive.
`Fc1ccc(C2(Cn3cncn3)OC2c2ccccc2Cl)cc1` (stereo unspecified): the outcome was inactive.
On the same count and under the same terms, in the case of `COC(=O)c1sccc1S(=O)(=O)NC(=O)Nc1nc(C)nc(OC)n1` it was “inactive”; in that of `ClCCBr`, “inactive”.
`Cn1sc(Cl)cc1=O`: the outcome was inactive.
Same read-out and setting: in the case of `CCOP(=S)(OCC)SCSP(=S)(OCC)OCC` it was “inactive”.
As for `CC(=O)c1cc(C(C)(C)C)cc2c1CCC2(C)C`, the result was inactive.
Still for that read-out and setting: in the case of `COc1ccccc1OC` it was “inactive”.
On the same count and under the same terms, in the case of `Cc1cc(Cl)ccc1O[C@H](C)C(=O)O` it was “inactive”.
Take `CNC`: the outcome was inactive.
In the case of `Cl/C=C/Cl`, the result was inactive.
Same read-out and setting: in the case of `O=Cc1cccc(Oc2ccccc2)c1` it was “inactive”; in that of `CC(C)(OO)c1ccccc1`, “inactive”.
Take `CC(=O)OC(c1ccccc1)C(Cl)(Cl)Cl` (stereo unspecified): the result was inactive.
The same measure, in the same setting: in the case of `COC(=O)Cc1ccccc1` it was “inactive”.
Take `CCN1CCC2(CC1)COc1cc3c(cc12)N(C(=O)c1ccc(-c2ccc(-c4nnc(C)o4)cc2C)cc1)CC3`: the AC50 is 66.2 µM (active).
As to `CN(C)P(=O)(N(C)C)N(C)C`, the result was inactive.
Take `CCC(=O)c1ccccc1`: the outcome was inactive.
`Oc1ccc(-c2ccccc2)cc1`: the outcome was inactive.
Turning to `COP(=S)(OC)Oc1cc(Cl)c(Br)cc1Cl`, the result was inactive.
Take `O=C(O)C(Cl)(Cl)Cl`: the outcome was inactive.
Still for that read-out and setting: as for `ClCC(Cl)CCl`, the entry is “inactive”.
Same read-out and setting: as for `BrCCBr`, the entry is “inactive”; as for `CCCCCCCCCl`, “inactive”; as for `Oc1c(I)cc(I)cc1I`, “inactive”.
On to `CNC(=O)O/N=C/C(C)(C)S(C)=O` (stereo unspecified), for which the result was inactive.
`CCNc1nc(NC(C)(C)C)nc(SC)n1`: the outcome was inactive.
Still for that read-out and setting: in the case of `Cc1ccccc1N` it was “inactive”.
With `O=S(=O)(c1ccc(Cl)cc1)c1ccc(Cl)cc1`, the result was inactive.
As for `O=[N+]([O-])c1ccc2c3c(cccc13)CC2`, the outcome was inactive.
As to `COC[C@H](C)N(C(=O)CCl)c1c(C)csc1C`, the outcome was inactive.
On the same count and under the same terms, as for `C1CCC(NC2CCCCC2)CC1`, the entry is “inactive”.
As to `C=C(C)C#N`, the result was inactive.
On the same count and under the same terms, as for `ClC1(Cl)C2(Cl)C3(Cl)C4(Cl)C(Cl)(Cl)C5(Cl)C3(Cl)C1(Cl)C5(Cl)C24Cl` (stereo unspecified), the entry is “inactive”; as for `NC(=O)O`, “inactive”.
With `O=C1CCCN1`, the outcome was inactive.

A further experiment is described as follows: CCTE_Harrill_HTTr_Apoptosis_MCF7: CCTE's 6-hour Apoptosis Assessment for the High-Throughput Transcriptomics (HTTr) Platform, in MCF-7 cells cultured in DMEM + 10% fetal bovine serum, Harrill Lab (AID 2284011). The method, boiled down: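 High-content imaging of CellEvent Caspase 3/7 Green signal follows a six-hour exposure, with eight concentrations per chemical. MCF-7 cells grown in DMEM plus 10% fetal bovine serum; activity fitted in both directions against DMSO.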
In the case of `O=C(OC1CCCCC1)c1ccccc1C(=O)OC1CCCCC1`, the result was inactive.
In the case of `Fc1ccc(C2(Cn3cncn3)OC2c2ccccc2Cl)cc1` (stereo unspecified), the result was inactive.
In the case of `COC(=O)c1sccc1S(=O)(=O)NC(=O)Nc1nc(C)nc(OC)n1`, the result was inactive.
On the same count and under the same terms, in the case of `ClCCBr` it was “inactive”; in that of `Cn1sc(Cl)cc1=O`, “inactive”.
Same read-out and setting: as for `CCOP(=S)(OCC)SCSP(=S)(OCC)OCC`, the entry is “inactive”; as for `CC(=O)c1cc(C(C)(C)C)cc2c1CCC2(C)C`, “inactive”; as for `COc1ccccc1OC`, “inactive”.
For the molecule `Cc1cc(Cl)ccc1O[C@H](C)C(=O)O`, the outcome was inactive.
For the molecule `CNC`, the outcome was inactive.
Regarding `Cl/C=C/Cl`, the outcome was inactive.
The same measure, in the same setting: as for `O=Cc1cccc(Oc2ccccc2)c1`, the entry is “inactive”.
Turning to `CC(C)(OO)c1ccccc1`, the result was inactive.
Still for that read-out and setting: in the case of `CC(=O)OC(c1ccccc1)C(Cl)(Cl)Cl` (stereo unspecified) it was “inactive”; in that of `COC(=O)Cc1ccccc1`, “inactive”.
Consider `CCN1CCC2(CC1)COc1cc3c(cc12)N(C(=O)c1ccc(-c2ccc(-c4nnc(C)o4)cc2C)cc1)CC3`, for which the concentration at half-maximal activity (AC50) was 60.3 µM (active).
Regarding `CN(C)P(=O)(N(C)C)N(C)C`, the result was inactive.
Same read-out and setting: in the case of `CCC(=O)c1ccccc1` it was “inactive”; in that of `Oc1ccc(-c2ccccc2)cc1`, “inactive”; in that of `COP(=S)(OC)Oc1cc(Cl)c(Br)cc1Cl`, “inactive”.
Same read-out and setting: as for `O=C(O)C(Cl)(Cl)Cl`, the entry is “inactive”; as for `ClCC(Cl)CCl`, “inactive”; as for `BrCCBr`, “inactive”.
As to `CCCCCCCCCl`, the outcome was inactive.
Same read-out and setting: as for `Oc1c(I)cc(I)cc1I`, the entry is “inactive”; as for `CNC(=O)O/N=C/C(C)(C)S(C)=O` (stereo unspecified), “inactive”.
Turning to `CCNc1nc(NC(C)(C)C)nc(SC)n1`, the result was inactive.
As for `Cc1ccccc1N`, the outcome was inactive.
Still for that read-out and setting: in the case of `O=S(=O)(c1ccc(Cl)cc1)c1ccc(Cl)cc1` it was “inactive”; in that of `O=[N+]([O-])c1ccc2c3c(cccc13)CC2`, “inactive”.
Consider `COC[C@H](C)N(C(=O)CCl)c1c(C)csc1C`, for which the result was inactive.
Regarding `C1CCC(NC2CCCCC2)CC1`, the result was inactive.
On the same count and under the same terms, as for `C=C(C)C#N`, the entry is “inactive”; as for `ClC1(Cl)C2(Cl)C3(Cl)C4(Cl)C(Cl)(Cl)C5(Cl)C3(Cl)C1(Cl)C5(Cl)C24Cl` (stereo unspecified), “inactive”.
Turning to `NC(=O)O`, the outcome was inactive.
Take `O=C1CCCN1`: the result was inactive.
